# Measurements: PubChem BioAssay
# Results filed as inconclusive are left out. Calls of active or inactive are those of the source. Unless noted, no stated cut-off is given here; in the data, active means inhibition above about 80%; inactive means the rest.
# Columns and labels:
# [1] = viability loss in pontine glioma line – cell-based, SU-DIPG-IV, MIPE4.0, CellTiter-Glo, qHTS, dose response (AID 1347063; cut-off not given, nearly all actives have AC50 up to about 30 µM;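 further: compound exposure lasted 48 hours before the viability readout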); conditions: CellTiter-Glo ATP luminescence
# [2] = growth inhibition, single agent or in combination, cell-based, chromothripsis tumors, cisplatin or BGB combos (AID 1671449); conditions: LFS_MB_P medulloblastoma cells;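 further: cells exposed for 96 hours; 0% = vehicle DMSO and 100% = killing by high DMSO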
# [3] = growth inhibition, single agent and combos, cell-based, chromothripsis tumors, cisplatin or BGB combos (AID 1671450); conditions: HDN33 neuroblastoma cells, stronger effect = higher value;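 further: cells exposed to compound for four days; 0% = vehicle DMSO and 100% = cell killing by high DMSO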
# [4] = growth inhibition, single agents and combos, ICB984, cell-based, cisplatin or BGB combos, synergistic combos for chromothripsis tumors (AID 1671451; call rule not given here;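 further: cells exposed for 96 hours before readout; 0% = vehicle DMSO and 100% = killing by high DMSO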); conditions: ICB984 medulloblastoma cells, drug combinations, stronger effect = higher value
# [5] = growth inhibition, single agents and combos, LFS_MB_1R, cell-based, cisplatin or BGB combos, synergistic combos for chromothripsis tumors (AID 1671452); conditions: LFS_MB_1R medulloblastoma cells, stronger effect = higher value;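 further: cells exposed for 96 hours before readout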
# [6] = growth inhibition, single agents and combos, HTB85, cell-based, BGB or cisplatin IC20 combos, synergistic combos for chromothripsis tumors (AID 1671453); conditions: HTB85 osteosarcoma cells, drug combinations, stronger effect = higher value;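 further: cells exposed for 96 hours before readout; 0% = vehicle DMSO and 100% = high DMSO killing control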
# [7] = growth inhibition, single agents and combos, CRL2098, cell-based, BGB or cisplatin IC20 combos, synergistic combos for chromothripsis tumors (AID 1671454); conditions: CRL2098 osteosarcoma cells, drug combinations, stronger effect = higher value;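 further: cells exposed for 96 h before readout; 0% = vehicle DMSO and 100% = killing by high DMSO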
# [8] = growth inhibition, single agents and combos, HD-MB03, cell-based, BGB or cisplatin IC20 combos, synergistic combos for chromothripsis tumors (AID 1671455; in the data active means inhibition above about 83%;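 further: 0% = vehicle DMSO and 100% = high DMSO as cytotoxic control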); conditions: HD-MB03 medulloblastoma cells, stronger effect = higher value
# [9] = growth inhibition, MDA-MB-436, cell-based, BGB or cisplatin combos, synergistic combos for chromothripsis tumors (AID 1671458; call rule not given here;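 further: cells exposed for 96 hours; 0% = vehicle DMSO and 100% = killing by high DMSO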); conditions: MDA-MB-436 breast carcinoma growth inhibition, drug combinations, stronger effect = higher value
# [10] = BT084 cell growth, single and combined drugs, ICGC_MB145, cisplatin and BGB IC40 combos (AID 1671461); conditions: BT084 medulloblastoma cells, drug combinations, stronger effect = higher value;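 further: cells exposed to drugs for 96 hours; 0% = vehicle DMSO and 100% = high DMSO full killing control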
# [11] = RCMB18 cell growth, single agent and combined, cisplatin and BGB IC40 combos (AID 1671462); conditions: RCMB18 medulloblastoma cells, stronger effect = higher value;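 further: cells exposed to compound for four days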
# [12] = CRL1545 cell growth, single agent and combined, cisplatin and BGB IC20 combos (AID 1671464); conditions: CRL1545 osteosarcoma cells, stronger effect = higher value;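 further: cells exposed to compound for 96 hours before readout; 0% = vehicle DMSO and 100% = high DMSO killing control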
# [13] = at 0.5 µM, stronger effect = higher value
# [14] = measured here: combination with BGB IC20, at 0.005 µM
# [15] = measured here: combination with BGB IC40, at 0.005 µM
# [16] = measured here: combination with BGB IC40, at 0.05 µM
# [17] = measured here: combination with cisplatin, at 0.5 µM, stronger effect = higher value
# [18] = measured here: combination with cisplatin, at 5 µM, stronger effect = higher value
# [19] = measured here: with BGB IC20 combination, at 0.5 µM
# [20] = measured here: with cisplatin IC20 combination, at 0.5 µM
# [21] = measured here: 5 uM single agent, at 5 µM
# [22] = measured here: combination with cisplatin, at 0.5 µM
# [23] = measured here: combination with cisplatin, at 5 µM
# [24] = measured here: with BGB IC20, at 0.5 µM
# [25] = measured here: with BGB IC20, at 5 µM
# [26] = measured here: with cisplatin IC20, at 0.5 µM
# [27] = measured here: with cisplatin IC20, at 5 µM
smiles,measurement,setting,value
CCc1c2c(nc3ccc(O)cc13)-c1cc3c(c(=O)n1C2)COC(=O)[C@]3(O)CC,AC50,[1],0.0296 µM (active)
same,inhibition,[2]; [13],-26% (inactive)
same,inhibition,[2]; [14],-6.89%
same,inhibition,[2]; [15],-27.9%
same,inhibition,[2]; [16],-20.9%
same,inhibition,[2]; [17],-58.2%
same,inhibition,[2]; [18],87.9%
same,inhibition,"[3]; BGB combo, at 5 µM",98.3%
same,inhibition,[3]; at 0.5 µM,84.1% (active)
same,inhibition,"[3]; cisplatin combo, at 5 µM",98.4%
same,inhibition,[3]; [19],83%
same,inhibition,[3]; [20],82.2%
same,inhibition,"[3]; single agent, at 5 µM",96.3%
same,inhibition,"[4]; BGB IC20 combo, at 0.005 µM",45.8%
same,inhibition,"[4]; BGB IC40 combo, at 0.005 µM",68.8%
same,inhibition,"[4]; BGB IC40 combo, at 0.05 µM",95.3%
same,inhibition,[4]; at 0.5 µM,-17.9% (inactive)
same,inhibition,"[4]; cisplatin combo, at 0.05 µM",95.2%
same,inhibition,"[4]; cisplatin combo, at 0.5 µM",-11.4%
same,inhibition,"[4]; cisplatin combo, at 5 µM",-28.7%
same,inhibition,[4]; [21],-16.8%
same,inhibition,[5]; at 0.5 µM,74.1% (inactive)
same,inhibition,[5]; [16],-7.58%
same,inhibition,[5]; [22],77.6%
same,inhibition,[5]; [23],86.6%
same,inhibition,[6]; at 0.5 µM,98.3% (active)
same,inhibition,[6]; [24],96.1%
same,inhibition,[6]; [25],98.1%
same,inhibition,[6]; [26],99.1%
same,inhibition,[6]; [27],99.5%
same,inhibition,"[6]; single agent, at 5 µM",99.6%
same,inhibition,[7]; at 0.5 µM,57.3% (inactive)
same,inhibition,"[7]; measured here: combination with BGB at IC20, at 0.5 µM",88.7%
same,inhibition,"[7]; measured here: combination with cisplatin at IC20, at 0.5 µM",37.4%
same,inhibition,[8]; at 0.5 µM,99.5% (active)
same,inhibition,"[8]; measured here: combo with BGB at IC20, at 0.5 µM",99.5%
same,inhibition,"[8]; measured here: combo with cisplatin at IC20, at 0.5 µM",99.6%
same,inhibition,[9]; at 0.5 µM,72.1% (inactive)
same,inhibition,"[9]; measured here: BGB combination, at 0.5 µM",67%
same,inhibition,"[9]; measured here: BGB combination, at 5 µM",73.3%
same,inhibition,"[9]; measured here: cisplatin combination, at 0.5 µM",71.2%
same,inhibition,"[9]; measured here: cisplatin combination, at 5 µM",84.4%
same,inhibition,[10]; at 0.5 µM,5.49% (inactive)
same,inhibition,"[10]; cisplatin combination, at 0.5 µM",45.3%
same,inhibition,"[10]; cisplatin combination, at 5 µM",33.9%
same,inhibition,"[10]; measured here: BGB IC40 combination 0.05 uM, at 0.05 µM",-2.99%
same,inhibition,"[10]; single agent, at 5 µM",52.7%
same,inhibition,[11]; at 0.5 µM,30.1% (inactive)
same,inhibition,"[11]; cisplatin combo, at 5 µM",67.1%
same,inhibition,"[11]; measured here: BGB IC40 combination, at 0.05 µM",-24.6%
same,inhibition,[11]; [22],61.9%
same,inhibition,"[11]; single agent, at 5 µM",62.2%
same,inhibition,[12]; at 0.5 µM,93.7% (active)
same,inhibition,[12]; [19],98.1%
same,inhibition,[12]; [20],91.2%
same,inhibition,"[12]; single agent, at 0.05 µM",16.8%
same,inhibition,"[12]; single agent, at 5 µM",99.8%
COC1CCC(C(=O)c2ccc3nc4c(cc3c2)CCCO4)CC1 (stereo not drawn),AC50,[1],9.35 µM (active)
O=c1cc(-c2cccc3c2Sc2ccccc2S3)oc(N2CCOCC2)c1,inhibition,[2]; [13],81.3% (active)
same,inhibition,[2]; [14],-22.8%
same,inhibition,[2]; [15],-15.3%
same,inhibition,[2]; [16],-27.2%
same,inhibition,[2]; [17],108%
same,inhibition,[2]; [18],-58.3%
same,inhibition,"[3]; BGB combo, at 5 µM",-23.9%
same,inhibition,[3]; at 0.5 µM,-20.7% (inactive)
same,inhibition,"[3]; cisplatin combo, at 5 µM",-6.5%
same,inhibition,[3]; [19],-21.1%
same,inhibition,[3]; [20],-8.71%
same,inhibition,"[3]; single agent, at 5 µM",-26.1%
same,inhibition,"[4]; BGB IC20 combo, at 0.005 µM",-0.749%
same,inhibition,"[4]; BGB IC40 combo, at 0.005 µM",-24.9%
same,inhibition,"[4]; BGB IC40 combo, at 0.05 µM",11.6%
same,inhibition,[4]; at 0.5 µM,-26.5% (inactive)
same,inhibition,"[4]; cisplatin combo, at 0.05 µM",9.17%
same,inhibition,"[4]; cisplatin combo, at 0.5 µM",-36.8%
same,inhibition,"[4]; cisplatin combo, at 5 µM",-31.3%
same,inhibition,[4]; [21],-22.7%
same,inhibition,[5]; at 0.5 µM,-10.6% (inactive)
same,inhibition,[5]; [16],-24.7%
same,inhibition,[5]; [22],9.6%
same,inhibition,[5]; [23],-31.9%
same,inhibition,[6]; at 0.5 µM,-13.7% (inactive)
same,inhibition,[6]; [24],-13.9%
same,inhibition,[6]; [25],-31%
same,inhibition,[6]; [26],-8.83%
same,inhibition,[6]; [27],-19.5%
same,inhibition,"[6]; single agent, at 5 µM",-17.7%
